TcdB GH inh – TcdB glycohydrolase inhibitors, primary screen, biochemical, single point, plate reader; Toxin B (Clostridioides difficile), P18177; TcdB glycohydrolase enzymatic assay; inhibition, % at 9.99 µM; 0.24% of 350,000 active; AID 652162, 2013; in the data active = inhibition above about 10%
BioA inh-1 – M. tuberculosis BioA enzyme inhibitors, primary screen, biochemical, plate reader, single point, HTS | AID 602481, 2012 | 0.096% of 360,000 active | inhibition, % at 9.99 µM | purified M. tuberculosis BioA enzyme; in the data active = inhibition above about 40%; inconclusive = no clear call, values can overlap the other calls
Vc quorum ag – inducers of Vibrio cholerae quorum light production without autoinducers, primary screen, BH1578 luxS cqsA deficient, single point. 0.16% of 350,000 active. activation, % at 18.7 µM. V. cholerae BH1578 lux reporter, luminescence, 6 h; in the data active = activation mostly above about 9.7%, no sharp cut-off; inconclusive = no clear call, values can overlap the other calls; inactive = mostly below about 3.7%
FadD28 binding – inhibitors of FadD28 bisubstrate probe binding, primary screen, biochemical, fluorescence polarization, single point. Mycobacterium tuberculosis FadD28 fatty-acid-AMP ligase. inhibition, % at 12.5 µM. 0.22% of 360,000 active. AID 588549, 2011; in the data active = inhibition above about 8.5%, passing the limit was not always enough; inconclusive = no clear call, values can overlap the other calls
BioA inh-2 – Mtb BioA enzyme inhibitors, dose response, biochemical, plate reader, cherry-pick samples, set 03; 310 tested, under 10 active; max activity, %; purified BioA enzyme; shares compounds with BioA inh-1;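 note: top concentration of the dilution series was 10 µM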
Target sequence (P9WQ81 whole entry, looked up): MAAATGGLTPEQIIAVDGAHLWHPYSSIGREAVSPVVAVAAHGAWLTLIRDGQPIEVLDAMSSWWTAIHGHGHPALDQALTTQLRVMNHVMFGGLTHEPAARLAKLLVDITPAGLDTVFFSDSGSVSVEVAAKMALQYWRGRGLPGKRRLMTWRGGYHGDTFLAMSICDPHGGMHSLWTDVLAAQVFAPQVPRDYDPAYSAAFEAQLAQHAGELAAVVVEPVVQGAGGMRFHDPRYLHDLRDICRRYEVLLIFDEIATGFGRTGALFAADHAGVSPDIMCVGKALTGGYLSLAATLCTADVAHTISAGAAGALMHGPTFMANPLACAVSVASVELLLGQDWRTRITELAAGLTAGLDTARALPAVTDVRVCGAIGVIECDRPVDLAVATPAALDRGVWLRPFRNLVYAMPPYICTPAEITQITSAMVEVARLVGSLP
HepG2 tox 2 – cytotoxicity in HepG2 cells, dose response, cytotoxicity control, cell-based, plate reader, cherry-pick, two tests | shares compounds with BioA inh-1 | max activity, % | 310 tested, under 10 active
NIH3T3 tox 5 – cytotoxicity in NIH3T3 fibroblasts, dose response, cytotoxicity control, cell-based, plate reader, cherry-pick, two tests. activity change, negative = cytotoxicity, % at 26 µM. 310 tested, under 10 active. AID 651900, 2012. shares compounds with BioA inh-1
Hits are given with their value; – = inactive; ? = inconclusive; · = no result given. An excerpt weighted towards active compounds, which were near 0.54% of everything screened. Unless noted, the rule behind the calls is not given here.

SMILES	TcdB GH inh	BioA inh-1	Vc quorum ag	FadD28 binding	BioA inh-2	HepG2 tox 2	NIH3T3 tox 5
O=c1[nH][nH]c(C(F)(F)F)c1C=Nc1ccccc1	·	–	–	–	·	·	·
O=C(c1ccc(S(=O)(=O)Nc2ccccc2F)cc1)N1CCN(c2ccccc2O)CC1	–	66.6	–	–	–	–	–
Cc1nc2nc(SCC(=O)N3CCOCC3)nn2c(C)c1Cc1ccccc1	·	111.3	–	–	–	–	–
C[C@@H]1CN([C@@H](C)CO)C(=O)c2cccc(NC(=O)Nc3ccc(F)cc3)c2O[C@@H]1CN(C)Cc1ccccc1	–	–	·	·	·	·	·
COCC#Cc1ccc([C@@H]2[C@H]3CN(C(=O)c4cccnc4)CC(=O)N3[C@H]2CO)cc1	–	·	·	·	·	·	·
O=C(Nc1cccc(F)c1)C1CCCN(c2cnccn2)C1 (configuration not stated)	–	53.3	–	–	–	–	–
COc1ccc(S(=O)(=O)N2CCCCCC2)cc1NC(=O)c1ccccc1	–	–	–	–	·	·	·
Cc1noc(C)c1NC(=O)Nc1ccc2c(c1)C(=O)N([C@@H](C)CO)C[C@H](C)[C@@H](CN(C)Cc1ccccc1)O2	–	–	·	·	·	·	·
O=C(C[C@@H]1C[C@@H]2c3cc(NC(=O)c4cccnc4)ccc3O[C@@H]2[C@@H](CO)O1)NCc1cccnc1	–	41.5	·	·	–	–	–
Cc1ccccc1-n1c(SCC(=O)N(C)C2CCS(=O)(=O)C2)nc2ccccc2c1=O (configuration not stated)	–	59.7	–	–	–	–	–
Cc1cccc(C(=O)NC2CCN(CC(=O)Nc3ccccc3Cl)CC2)c1	–	48.8	–	–	–	–	–
O=C(CSc1nnc(-c2ccncc2)n1-c1ccc(Cl)cc1)NCc1cccs1	·	47.4	–	–	–	–	–
CN(C(=O)CSc1nc2ccccc2c(=O)n1-c1ccccc1Cl)C1CCS(=O)(=O)C1 (configuration not stated)	–	49.6	–	–	–	–	–
CCCC(=O)Nc1ccc2c(c1)C(=O)N(C)C[C@@H](OC)[C@H](C)CN(C(=O)c1ccccc1F)[C@@H](C)CO2	–	–	·	·	·	·	·
Cc1ccc(/C=C(\CCC(=O)O)c2nc3ccccc3s2)cc1[N+](=O)[O-]	–	89.7	–	–	–	–	–
CSc1ccc(C#N)cc1NC(=O)c1ccccc1	–	–	–	–	·	·	·
CC(C)NC(=O)N(C)C[C@@H]1Oc2ccc(NS(=O)(=O)c3cn(C)cn3)cc2CC(=O)N([C@@H](C)CO)C[C@@H]1C	–	–	·	·	·	·	·
CCOc1ccc(N2C(=O)CS(=O)(=O)C2c2ccccc2)cc1 (configuration not stated)	–	–	·	·	·	·	·
CC1(C(=O)NCc2ccc(F)c(F)c2)Cc2c(-c3cccc(C(N)=O)c3)ccnc2O1 (configuration not stated)	–	61.7	–	–	–	–	–
O=C(Nc1cccnc1)c1cc2nc(C3CC3)cc(C(F)(F)F)n2n1	·	89.6	–	–	–	–	–
CCNC(=O)C[C@H]1CC[C@@H]2[C@@H](COc3ccc(NC(=O)Nc4cccc(F)c4)cc3C(=O)N2C)O1	–	41.7	·	·	–	–	–
Cc1nc2nc(SCC(=O)NCc3ccco3)nn2c(C)c1Cc1c(F)cccc1Cl	·	47.8	–	–	–	–	–
Cc1cc(C)n(-c2ccc(C(=O)Nc3ccc4c(c3)OCO4)cc2)n1	·	43.7	–	–	–	–	–
CCNC(=O)[C@H]1[C@H](CO)[C@H]2Cn3c(ccc(-c4cccc(F)c4)c3=O)[C@H]2N1C(=O)Cc1cccnc1	–	41.9	·	·	–	–	–
COc1ccccc1N(CCC#N)C(=O)CSc1nnc2ccccn12	–	–	–	–	·	·	·
SMILES	TcdB GH inh	BioA inh-1	Vc quorum ag	FadD28 binding	BioA inh-2	HepG2 tox 2	NIH3T3 tox 5
Cc1nnc(SCC(=O)N(C)CC(=O)Nc2ccccc2Cl)s1	–	–	–	–	·	·	·
O=C(C[C@H]1C[C@H]2c3cc(NC(=O)c4cccnc4)ccc3O[C@H]2[C@H](CO)O1)NCc1ccccn1	–	40.4	·	·	–	–	–
Nc1nc(N)nc(-c2ccccc2-c2nc(N)nc(N)n2)n1	–	–	–	–	·	·	·
C/C(=N\NC(=O)c1ccccc1Cl)c1c(O)n(C2CCCCC2)c(=O)[nH]c1=O	–	–	–	–	·	·	·
O=C1CCCc2c1cc(C(=O)NCc1ccco1)c(=O)n2-c1ccc(Cl)cc1	·	50.2	–	–	–	–	–
CC1=C(C#N)C(c2cccnc2)C2=C(CC(c3ccc(Cl)cc3)CC2=O)N1 (configuration not stated)	·	62.7	–	–	–	–	–
CN(C)C(=O)[C@@H]1[C@@H](CO)[C@@H]2Cn3c(ccc(-c4ccncc4)c3=O)[C@H]1N2CC1CC1	–	–	·	·	·	·	·
CCOC(=O)c1ccc(N=c2sc(C(=O)OC)cc(=O)n2Cc2ccco2)cc1	–	–	–	–	·	·	·
Cc1ccc(/C=C/C(=O)NCc2ccc(S(N)(=O)=O)cc2)o1	–	·	–	–	·	·	·
Cc1ccc(Cc2c(C)nc3nc(SCC(=O)NCc4ccco4)nn3c2C)cc1	·	49.6	–	–	–	–	–
O=C(Nc1ccc2c(c1)[C@H]1C[C@@H](CC(=O)N3CCc4ccccc4C3)O[C@H](CO)[C@H]1O2)c1cccnc1	–	55.0	·	·	–	–	–
O=C1CCCc2c1cc(C(=O)NCCCN1CCOCC1)c(=O)n2-c1ccc(Cl)cc1	–	45.0	–	–	–	–	–
C[C@H](CO)N1C[C@H](C)[C@@H](CN(C)S(C)(=O)=O)Oc2ccc(NC(=O)CCCCCC(=O)Nc3ccccc3N)cc2C1=O	–	·	·	·	·	·	·
O=C(Nc1ccc(F)c(Cl)c1)C1CCCN(c2cnccn2)C1 (configuration not stated)	–	41.0	–	–	–	–	–
CN1C(=O)c2cc(NC(=O)Cc3cccs3)ccc2OC[C@H]2O[C@H](CC(=O)O)CC[C@@H]21	–	–	·	·	·	·	·
Cc1ccc(S(=O)(=O)NCCC(=O)NCc2ccccn2)cc1	–	·	–	–	·	·	·
C[C@@H]1CN([C@H](C)CO)C(=O)c2cc(NC(=O)CCC(F)(F)F)ccc2O[C@H]1CN(C)Cc1ccc(C(=O)O)cc1	–	–	·	·	·	·	·
CC(=O)c1ccc(N2CCN(C(=O)c3ccc4c(c3)OCO4)CC2)cc1	–	91.2	–	–	–	–	–
O=C(Nc1nccs1)[C@H]1[C@H](CO)[C@H]2Cn3c(ccc(-c4cccnc4)c3=O)[C@H]2N1CC1CCCC1	–	51.7	·	·	–	–	–

High-throughput results as filed in PubChem BioAssay.
